A selection: hits, their analogues and other compounds. The true share with any hit is near 28%.
CYP2C9 inh: blockers of cytochrome P450 2C9 activity – biochemical, luminescence, ADME assay, primary screen; CYP2C9 Supersomes, luciferin-H conversion; inhibition, % at 5 µM; 20% of 96,000 active;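 active means blocking of liver enzyme CYP2C9 beyond about 50% at 5 µM, limit read from the data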
CYP2C19 inh: blockers of cytochrome P450 2C19 activity – biochemical, luminescence, ADME assay, primary screen. P33261. CYP2C19 Supersomes, luciferin-H EGE luminescence, 30 min. inhibition, % at 5 µM. 21% of 96,000 active. AID 778, 2007;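 active means CYP2C19 inhibition above a set limit at 5 µM in the primary screen, cut at about 50% in these data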;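 further: plate controls were negative control wells for no effect and 2.5 mM tranylcypromine positive control for full effect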
CYP2C19 act: human CYP2C19 activators, primary screen, biochemical, luminescence. 96,000 tested, under 10 active. activation factor at 5 µM. recombinant CYP2C19, luciferin-H EGE luminescence; hits give high values; 0 = fully inhibited enzyme, 1 = untreated enzyme. Cytochrome P450 2C19 (Homo sapiens), P33261;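 active means activation factor of at least 2 at 5 µM in the primary screen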;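 further: 0 = wells with 2.5 mM tranylcypromine and 1 = vehicle-only wells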
CYP2C9 act: human CYP2C9 activators, primary screen, biochemical, luminescence | recombinant CYP2C9, luciferin-H conversion; hits give high values; factor 1 = untreated enzyme, 0 = blocked | AID 1024, 2008 | Cytochrome P450 2C9 (Homo sapiens), P11712 | activation factor at 5 µM | 1.4% of 96,000 active;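 active means activation factor of 2 or more for CYP2C9 at a 5 µM dose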;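 further: 0 = sulfaphenazole-blocked wells and 1 = vehicle-only wells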
D1 mod: D1 CRE-luciferase signal change, two-sided – cell-based, HEK293 D1, dopamine EC30, D1 allosteric modulator project, primary screen. D(1A) dopamine receptor (Homo sapiens), P21728. 5.9% of 58,000 active. dopamine EC30 potentiation; actives deviate in either direction. B-score at 10 µM. AID 641, 2007;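 active means luminescence count or its row- and column-corrected plate score outside the 99.7% band of the plate's sample wells, on either side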
Target sequence (P21728 whole entry, looked up): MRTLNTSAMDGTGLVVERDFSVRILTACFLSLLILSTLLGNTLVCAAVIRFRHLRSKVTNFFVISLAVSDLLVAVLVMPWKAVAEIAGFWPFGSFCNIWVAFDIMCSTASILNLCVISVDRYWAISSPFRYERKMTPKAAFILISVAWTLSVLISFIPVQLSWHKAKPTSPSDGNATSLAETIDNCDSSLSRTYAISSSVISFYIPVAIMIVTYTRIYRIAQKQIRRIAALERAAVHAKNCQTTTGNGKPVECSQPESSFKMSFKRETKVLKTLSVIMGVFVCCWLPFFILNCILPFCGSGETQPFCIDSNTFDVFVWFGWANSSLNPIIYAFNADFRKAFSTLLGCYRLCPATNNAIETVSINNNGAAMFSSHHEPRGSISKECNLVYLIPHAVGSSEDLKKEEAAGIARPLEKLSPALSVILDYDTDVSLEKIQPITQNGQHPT
hDAT+cocaine: changed hDAT dopamine uptake under cocaine IC80, either direction, primary screen, cocaine antagonist project, cell-based, LLC-PK1 hDAT, [14C]-dopamine uptake, MLSMR; Sodium-dependent dopamine transporter (Homo sapiens), Q01959; LLC-PK1 hDAT cells, [14C]-dopamine uptake with cocaine IC80; actives deviate in either direction; B-score at 10 µM; 1.3% of 110,000 active; AID 449768, 2010;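 active means Z score or B-score, a plate-position-corrected score, falls beyond the plate's 99.7% confidence bounds, in either direction; inactive means both scores lie inside the 99.7% bounds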;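 further: scored against the spread of the other compound wells on the same plate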
* hit, by the source's call; . = no result shown.

SMILES	CYP2C9 inh	CYP2C19 inh	CYP2C19 act	CYP2C9 act	D1 mod	hDAT+cocaine
COC(=O)c1cc(C#N)c(SCc2ccccc2)nc1C	9	6	0.9	0.9	.	-0.034
COc1cc(NC(=O)c2ccnnc2)cc(C(=O)Nc2cccc(C(F)(F)F)c2)c1	.	.	.	.	.	3.3*
COc1ccc(Cc2noc(COc3ccc(Cl)cc3)n2)cc1	17	28	0.7	0.8	.	0.82
Cn1c(=O)c2c(nc(/C=C/c3cccc(Cl)c3)n2C)n(C)c1=O	.	.	.	.	.	1.5
O=C1CN(Cc2ccccc2)C(=NCc2ccco2)S1	97*	90*	0.1	0	0.34	-0.16
O=C1C=CCC(/C=C/c2ccccc2)O1 (stereo not given)	.	.	.	.	.	-1.2
COc1ccccc1N1CCN(C(=O)CSc2nc3ccccc3c(=O)n2CC2CCCO2)CC1 (stereo not given)	66*	22	0.8	0.3	-1.5	1.9
CCOC(=O)Cn1nnnc1C(CC)N(Cc1ccccc1)Cc1cc2cc(C)ccc2[nH]c1=O (stereo not given)	54*	58*	0.4	0.5	.	0.27
Cc1occc1-c1nnc(SCC(=O)N2CCN(c3ccc(F)cc3)CC2)n1C	-4	-15	1.1	1	-0.49	-0.75
COc1ccc(-c2cc(C(=O)N3CCCc4ccccc43)no2)cc1	26	34	0.7	0.7	-0.63	.
CCNC(=S)NNC(=O)c1cc(CC(C)C)nc2ccccc12	64*	10	0.9	0.4	.	-0.48
CNC(=O)C1C(=S)NC(N)=C(C#N)C1c1ccccc1 (stereo not given)	14	-8	1.1	0.9	.	-0.24
c1ccc2c(CSc3nnc(-c4ccncc4)o3)cccc2c1	91*	96*	0	0.1	.	1.8
Cc1c(C#N)c2ncn(Cc3ccccc3)c(=O)c2n1-c1ccccc1	63*	45	0.6	0.4	13*	0.33
Cc1cc(C)nc(Nc2ccc(C(=O)O)cc2)n1	2	0	1	1	.	0.61
Cc1nnc(NC(=O)CSc2nnnn2Cc2ccccc2)s1	86*	-2	1	0.1	0.089	0.39
CCOC(=O)N1CCC(N2Cc3cccc(C(=O)Nc4cc(F)ccc4F)c3C2=O)CC1	78*	21	0.8	0.2	-0.91	-0.069
COc1ccc(-c2cnc(SCC(=O)Nc3cc(C)on3)n2Cc2ccco2)cc1	88*	61*	0.4	0.1	-0.64	-1.2
COCCCNC(=O)c1ccc(-n2nc(C(F)(F)F)cc2-c2cccs2)cc1	50*	53*	0.5	0.5	.	-0.64
COC(=O)c1ccc(CSc2ncnc3c2oc2ccccc23)o1	34	2	1	0.7	-0.52	-0.94
COc1ccc(S(=O)(=O)Nc2ccc(S(=O)(=O)N3CCOCC3)cc2)cc1	94*	60*	0.4	0.1	1.1	-0.23
CCOC(=O)Nc1sc(NS(=O)(=O)c2ccccc2)nc1C	81*	0	1	0.2	-0.045	0.15
COc1cccc(Nc2nc(-c3sc(NC(=O)c4ccccc4)nc3C)cs2)c1	59*	23	0.8	0.4	.	0.17
c1ccc2oc(-c3nn4c(Cn5cnc6ccccc65)nnc4s3)cc2c1	.	.	.	.	-0.18	.
C(=N\N(c1ccccc1)c1ccccc1)/c1ccc2c(c1)OCO2	56*	12	0.9	0.4	.	1.1
SMILES	CYP2C9 inh	CYP2C19 inh	CYP2C19 act	CYP2C9 act	D1 mod	hDAT+cocaine
Clc1ccc(Nc2ccc(-n3ccnc3)nn2)cc1Cl	99*	100*	0	0	.	0.1
CCOC(=O)Cc1csc2nc3sc(C)c(C)c3c(=O)n12	17	56*	0.4	0.8	1.2	0.19
O=C(c1ccco1)N1CCN(CCOCCOc2cccc3ccccc23)CC1	57*	68*	0.3	0.4	.	0.97
Cc1nn(Cc2ccccc2)c2c1C(c1ccc(Cl)cc1)C(C#N)=C(N)O2 (stereo not given)	.	.	.	.	.	-0.0027
COC(=O)C1=C(C(=O)OC)[C@@H]2N(C)c3ccccc3[C@@]23C[C@@H](CO)N(C(=O)c2cccs2)C3=N1	.	.	.	.	.	-0.018
CSc1cccc(NC(=O)C2CCCN2S(=O)(=O)c2ccc(Br)s2)c1 (stereo not given)	74*	98*	0	0.3	.	-0.019
Cc1nc2c(F)c(F)c(C(F)(F)F)c(F)c2[nH]1	27	61*	0.4	0.7	0.015	0.064
O=C1N[C@@H](Cc2cn(S(=O)(=O)c3ccc([N+](=O)[O-])cc3)c3ccccc23)C(=O)N[C@H]1Cc1ccccc1	.	.	.	.	.	-0.69
CC(C)CN(CC(C)C)C1=N/C(=C\c2ccco2)C(=O)N1c1ccccc1	2	9	0.9	1	.	-1.1
Cc1ccc(-c2cc(C(F)(F)F)n3nc(C(=O)NCCCn4ccnc4)cc3n2)cc1C	80*	88*	0.1	0.2	.	0.55
COc1ccc2c(COC(=O)c3n[nH]c4ccccc34)cc(=O)oc2c1	56*	17	0.8	0.4	.	-0.26
Cc1ccc(C(=O)COC(=O)c2cc(Cl)nc3ccccc23)cc1	-53	65*	0.3	1.5	.	-0.095
NC(=O)c1ccc(OCC(F)(F)C(F)(F)C(F)(F)C(F)(F)C(F)(F)C(F)F)cc1	42	55*	0.4	0.6	-0.31	-0.67
CCOC(=O)COn1c(=O)c(C)[n+]([O-])c2ccccc21	10	-4	1	0.9	.	-0.0068
COc1ccccc1CC1(C)NC(=O)N(CC(=O)N2CCc3ccccc3C2)C1=O (stereo not given)	70*	12	0.9	0.3	0.77	0.41
Brc1ccc(Oc2nsnc2N2CCOCC2)cc1	24	89*	0.1	0.8	1.6	0.0014
CCN(CC)S(=O)(=O)c1ccc(-c2nnc(SCC(=O)Nc3ccc4c(c3)OCO4)o2)cc1	72*	28	0.7	0.3	0.012	-1.5
Cc1ccc(CSCCNC(=O)CSCc2ccc([N+](=O)[O-])cc2)cc1	75*	58*	0.4	0.3	.	1.1
O=C(C1CCN(S(=O)(=O)N2CCOCC2)CC1)N1CCN(Cc2ccc3c(c2)OCO3)CC1	15	6	0.9	0.8	-1.5	-0.24
CC(C)Oc1cc2oc(=O)c3c(c2cc1Cl)CCC3	1	5	0.9	1	1.4	0.53
CCOC(=O)CSc1nc(C2CC2)cc(-c2ccc(F)cc2)c1C#N	46	18	0.8	0.5	.	-0.19
CCN(CC)C(=O)c1sc2nc(N3CCOCC3)c3c(c2c1N)CCCC3	52*	-2	1	0.5	.	3*
COc1cccc(CNC(=O)Cn2cc3c(n2)CCCCC3)c1	-140	92*	0.1	2.4*	.	-0.1
CC(=O)c1cccc(-n2c(CCC(=O)O)ccc2-c2cccs2)c1	27	11	0.9	0.7	-0.16	-0.18
CN1CCCC(OC(=O)COc2ccccc2)C1 (stereo not given)	-21	-11	1.1	1.2	-1.7	-0.24
O=C(CSc1nnc(CNc2ccccc2)o1)N1CCN(C(=O)c2ccco2)CC1	.	.	.	.	0.22	-0.078

Assay outcomes: PubChem BioAssay, several laboratories
